Consider 13 molecules from PubChem BioAssay (Tox21).

Test [1] can be described thus: qHTS assay to identify small molecule antagonists of the thyroid receptor (TR) signaling pathway (AID 743065). Further: nearly all actives have a fitted effect of over 55% in size. Further: potency means the concentration at half of the fitted maximal effect. The method, boiled down: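 Antagonism measured as loss of luciferase signal in GH3 cells stably carrying a TRE-luciferase reporter, co-treated with compound and T3 (1 nM final) for 23.5 h at 37 C. Viability was read in the same well by CellTiter-Fluor.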
A general note: In qHTS, concentration-response curves come from the screen itself.

Test [2] has as its system thyroid hormone receptor (rat, GH3 cells). Put plainly: qHTS assay to identify small molecule agonists of the thyroid receptor (TR) signaling pathway (AID 743066; calls by dose curve).
Test [3] can be described thus: qHTS assay to identify small molecule antagonists of the estrogen receptor alpha (ER-alpha) signaling pathway - cell viability counter screen (AID 743074; calls by dose curve;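 further: HEK293 cells carrying ER-alpha-UAS-bla reporter stimulated with 17beta-estradiol; nearly all actives have a fitted effect of over 45% in size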; further: potency means the concentration at half of the fitted maximal effect).
The target of test [4] is Estrogen receptor (Homo sapiens) (UniProt P03372). Put plainly: qHTS assay to identify small molecule agonists of the estrogen receptor alpha (ER-alpha) signaling pathway (AID 743075; calls by dose curve;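 further: HEK293 GripTite cells with ER-alpha and UAS-driven beta-lactamase reporter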).
Test [5] in a line: qHTS assay to identify small molecule antagonists of the estrogen receptor alpha (ER-alpha) signaling pathway using the BG1 cell line - cell viability counter screen (AID 743081).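 Further: compound given together with 17beta-estradiol as the ER stimulus; nearly all actives have a fitted effect of over 45% in size.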 Further: potency means the concentration at half of the fitted maximal effect.
In test [6] the target is Aromatase (Homo sapiens) (UniProt P11511). Put plainly: qHTS assay to identify aromatase inhibitors (AID 743083). Further: nearly all actives have a fitted effect of over 55% in size. Further: potency means the concentration at half of the fitted maximal effect.
A short description of test [7]: qHTS assay to identify aromatase inhibitors - cell viability counter screen (AID 743084).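 Further: cells stimulated with testosterone during compound exposure; nearly all actives have a fitted effect of over 55% in size.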 Further: potency means the concentration at half of the fitted maximal effect.
Test [8] has as its target Aryl hydrocarbon receptor (Homo sapiens) (UniProt P35869). Put plainly: qHTS assay to identify small molecule that activate the aryl hydrocarbon receptor (AhR) signaling pathway (AID 743085). Further: nearly all actives have a fitted effect of over 15% in size. Further: potency means the concentration at half of the fitted maximal effect.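 On activation: HG2L7.5c1 human HepG2 liver cells with stably integrated DRE-driven firefly reporter; series mostly up to about 70 µM.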 In outline:
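Reporter assay in engineered HepG2 line HG2L7.5c1, whose plasmid carries twenty dioxin responsive elements upstream of firefly luciferase. Treatment lasted 24 h at 37C; ONE-Glo luminescence gauged induction.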

Test [9] in a line: qHTS assay to identify small molecule antagonists of the peroxisome proliferator-activated receptor gamma (PPARg) signaling pathway - cell viability counter screen (AID 743194). Further: nearly all actives have a fitted effect of over 55% in size. Further: potency means the concentration at half of the fitted maximal effect. In outline:
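Viability was measured as CellTiter-Glo luminescence in GeneBLAzer PPARg UAS-bla HEK293H cells. These cells had been exposed 17 h at 37 C to compounds together with rosiglitazone at 50 nM final, with the beta-lactamase readout taken in the same wells.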

Test [10] in a line: qHTS assay for small molecule agonists of the antioxidant response element (ARE) signaling pathway - cell viability counter screen (AID 743203; calls by dose curve; further: nearly all actives have a fitted effect of over 55% in size; further: potency means the concentration at half of the fitted maximal effect). The method, boiled down:
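Cells (ARE-bla HepG2, 2,000/well) receive DMSO-dissolved compounds after a 5 hrs rest. Plates incubate 16 hrs at 37C/5% CO2. CellTiter-Glo luminescence is then recorded after 30 min at room temperature.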

The nature of test [11]: qHTS assay for small molecule activators of the heat shock response signaling pathway - cell viability counter screen (AID 743209). Further: nearly all actives have a fitted effect of over 50% in size. Further: potency means the concentration at half of the fitted maximal effect. The method, boiled down: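 Quantitative HTS format, Tox21 10K library. HeLa cells carrying an HSE-driven beta-lactamase reporter were treated 5 h at 37 C, then assessed for viability by CellTiter-Glo luminescence.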
The nature of test [12]: qHTS assay to identify small molecule that activate the aryl hydrocarbon receptor (AhR) signaling pathway - cell viability counter screen (AID 743086).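 Further: HepG2 liver cells carrying the AhR DRE luciferase reporter; series mostly up to about 70 µM; nearly all actives have a fitted effect of over 45% in size.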 The method, boiled down:
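Cytotoxicity counter screen: CellTiter-Fluor signal (30 min, 37 C) in 4000 HepG2 cells/well carrying the DRE-luciferase reporter, following 24 h compound exposure at 37 C.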

A short description of test [13]: qHTS assay to identify small molecule antagonists of the estrogen receptor alpha (ER-alpha) signaling pathway using the BG1 cell line (AID 743080; calls by dose curve;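 further: BG1 cells stimulated with 17beta-estradiol alongside compound; nearly all actives have a fitted effect of over 25% in size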; further: potency means the concentration at half of the fitted maximal effect). In outline: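 Endogenous full-length ER-alpha in BG1-Luc-4E2 cells drives a stably integrated 4×ERE luciferase gene; compounds were tested against 17beta-estradiol over 21.5 h, with luminescence and multiplexed viability fluorescence recorded.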

In test [14] the target is Estrogen receptor (Homo sapiens) (UniProt P03372). The experiment in a line: qHTS assay to identify small molecule antagonists of the estrogen receptor alpha (ER-alpha) signaling pathway (AID 743069; active means well fitted curve in the direction sought with a large enough effect in the signal ratio in the repeat runs, not every such curve was filed as active; the % refers to the signal ratio). In outline: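 ER-alpha-UAS-bla GripTite HEK293 line; 2% charcoal-stripped FBS overnight; plated, 4 hr 37C/5% CO2; cpd in DMSO + 17beta-estradiol, 18 hr 37C; LiveBLAzer B/G FRET substrate 2 hr RT; fluorescence intensity.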

For test [15] the target is unchanged. Put plainly: qHTS assay to identify small molecule agonists of the estrogen receptor alpha (ER-alpha) signaling pathway using the BG1 cell line (AID 743079). Further: nearly all actives have a fitted effect of over 20% in size.
Test [16] in a line: qHTS assay for small molecule agonists of the antioxidant response element (ARE) signaling pathway (AID 743202; active means well fitted activation curve with a large enough effect in the signal ratio in the repeat runs, not every such curve was filed as active; the % refers to the signal ratio). The method, boiled down:
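Quantitative high-throughput format in HepG2 cells bearing an integrated ARE-beta-lactamase reporter. Compound exposure lasted 16 h at 37 C, and fluorescence was read 2 h after adding LiveBLAzer B/G substrate at room temperature.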

Test [17] can be described thus: qHTS assay for small molecule activators of the heat shock response signaling pathway (AID 743210; active means well fitted activation curve with a large enough effect in the signal ratio in the repeat runs, with a control signal flat, not every such curve was filed as active; the % refers to the signal ratio; further: series mostly up to about 63 µM). In outline: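 HeLa HSE-bla cells, overnight plating; cpd in DMSO 5 h, 37 C; LiveBLAzer B/G FRET substrate 2.5 h RT; fluorescence intensity read.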
Test [18] addresses Peroxisome proliferator-activated receptor gamma (Homo sapiens) (UniProt P37231). Put plainly: qHTS assay to identify small molecule agonists of the peroxisome proliferator-activated receptor gamma (PPARg) signaling pathway (AID 743094; active means well fitted activation curve with a large enough effect in the signal ratio in the repeat runs, not every such curve was filed as active; the % refers to the signal ratio). The method, boiled down:
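Stably transfected HEK293H cells (GeneBLAzer PPARg UAS-bla) were incubated with test substances for 17 h at 37C after a 5 h pre-incubation; beta-lactamase activity was then detected by FRET substrate fluorescence.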

Several values for one entry are separate records, joined by “and”; a condition that tells them apart may be missing. Equal values may be shown once. Records with an inconclusive call do not appear. Activity calls are given as the source filed them. Unless noted, the call rests on the fitted dose curve; in most records, active means well fitted curve in the direction sought with a large enough effect in the repeat runs; inconclusive means weak or mixed curves; inactive means no such curve, though single readings can be large; an effect the other way counts as inactive or inconclusive.

Sequence of Aromatase (Homo sapiens) (P11511 whole entry, looked up): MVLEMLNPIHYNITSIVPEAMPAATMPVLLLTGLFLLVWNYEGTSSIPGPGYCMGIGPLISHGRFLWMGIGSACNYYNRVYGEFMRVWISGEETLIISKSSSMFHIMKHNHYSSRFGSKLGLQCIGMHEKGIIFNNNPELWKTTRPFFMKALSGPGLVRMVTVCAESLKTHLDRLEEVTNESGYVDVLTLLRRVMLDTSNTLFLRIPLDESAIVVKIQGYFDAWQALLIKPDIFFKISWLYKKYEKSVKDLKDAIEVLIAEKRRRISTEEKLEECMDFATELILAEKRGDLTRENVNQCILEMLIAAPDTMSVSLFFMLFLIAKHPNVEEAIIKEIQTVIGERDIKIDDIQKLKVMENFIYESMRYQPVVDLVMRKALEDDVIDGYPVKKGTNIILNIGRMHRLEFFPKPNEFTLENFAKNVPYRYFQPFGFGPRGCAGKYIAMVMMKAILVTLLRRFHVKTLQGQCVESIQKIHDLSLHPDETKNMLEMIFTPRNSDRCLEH
Sequence of Aryl hydrocarbon receptor (Homo sapiens) (P35869 whole entry, looked up): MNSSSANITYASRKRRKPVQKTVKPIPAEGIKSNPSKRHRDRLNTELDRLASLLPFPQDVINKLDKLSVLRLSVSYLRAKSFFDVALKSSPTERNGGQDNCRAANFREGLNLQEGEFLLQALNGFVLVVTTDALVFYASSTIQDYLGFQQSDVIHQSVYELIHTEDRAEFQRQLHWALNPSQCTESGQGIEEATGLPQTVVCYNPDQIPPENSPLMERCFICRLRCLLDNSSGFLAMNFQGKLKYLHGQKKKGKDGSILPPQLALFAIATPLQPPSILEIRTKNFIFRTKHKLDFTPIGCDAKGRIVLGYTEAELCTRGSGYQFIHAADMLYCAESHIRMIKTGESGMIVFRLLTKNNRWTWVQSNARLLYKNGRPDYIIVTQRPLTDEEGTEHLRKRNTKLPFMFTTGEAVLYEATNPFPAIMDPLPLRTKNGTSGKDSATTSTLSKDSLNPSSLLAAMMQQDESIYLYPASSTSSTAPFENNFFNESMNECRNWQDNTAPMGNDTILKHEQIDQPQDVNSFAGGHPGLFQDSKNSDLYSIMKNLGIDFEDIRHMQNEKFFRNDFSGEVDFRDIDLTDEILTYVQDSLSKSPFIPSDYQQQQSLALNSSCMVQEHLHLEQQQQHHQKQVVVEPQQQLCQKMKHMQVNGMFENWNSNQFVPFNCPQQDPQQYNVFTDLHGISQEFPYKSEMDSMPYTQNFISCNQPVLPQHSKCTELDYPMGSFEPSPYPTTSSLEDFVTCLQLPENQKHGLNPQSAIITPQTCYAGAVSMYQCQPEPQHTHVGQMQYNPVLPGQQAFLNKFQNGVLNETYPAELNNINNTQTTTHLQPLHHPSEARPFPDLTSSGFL
Sequence of Estrogen receptor (Homo sapiens) (P03372 whole entry, looked up): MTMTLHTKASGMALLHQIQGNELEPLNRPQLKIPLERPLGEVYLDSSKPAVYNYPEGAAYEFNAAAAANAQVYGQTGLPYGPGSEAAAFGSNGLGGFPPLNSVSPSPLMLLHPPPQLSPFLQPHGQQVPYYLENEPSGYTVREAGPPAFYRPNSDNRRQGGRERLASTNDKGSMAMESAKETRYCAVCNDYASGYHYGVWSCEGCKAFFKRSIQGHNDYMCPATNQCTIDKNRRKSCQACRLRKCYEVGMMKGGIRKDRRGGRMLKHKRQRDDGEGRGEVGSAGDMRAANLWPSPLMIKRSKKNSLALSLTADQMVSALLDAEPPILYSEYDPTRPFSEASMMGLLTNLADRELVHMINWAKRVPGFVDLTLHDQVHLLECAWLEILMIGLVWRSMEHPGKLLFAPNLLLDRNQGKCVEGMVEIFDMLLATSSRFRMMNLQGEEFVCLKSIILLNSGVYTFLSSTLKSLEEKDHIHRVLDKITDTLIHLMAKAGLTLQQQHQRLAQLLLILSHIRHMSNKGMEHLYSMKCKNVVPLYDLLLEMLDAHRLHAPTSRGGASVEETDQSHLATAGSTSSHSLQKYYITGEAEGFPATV
Sequence of Peroxisome proliferator-activated receptor gamma (Homo sapiens) (P37231 whole entry, looked up): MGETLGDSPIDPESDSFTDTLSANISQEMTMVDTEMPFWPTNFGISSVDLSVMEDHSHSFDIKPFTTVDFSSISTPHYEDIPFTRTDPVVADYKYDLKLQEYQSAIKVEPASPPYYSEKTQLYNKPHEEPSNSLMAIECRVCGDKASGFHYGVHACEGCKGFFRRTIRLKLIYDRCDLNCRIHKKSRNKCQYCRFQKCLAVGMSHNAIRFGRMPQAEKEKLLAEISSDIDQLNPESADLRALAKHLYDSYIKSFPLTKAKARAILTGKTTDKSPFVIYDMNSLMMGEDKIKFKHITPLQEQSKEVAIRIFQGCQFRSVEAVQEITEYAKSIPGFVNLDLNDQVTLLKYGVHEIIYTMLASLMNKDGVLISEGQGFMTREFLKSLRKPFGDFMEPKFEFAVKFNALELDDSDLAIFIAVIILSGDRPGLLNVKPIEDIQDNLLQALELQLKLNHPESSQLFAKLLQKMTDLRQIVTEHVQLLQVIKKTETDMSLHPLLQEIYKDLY

Regarding `C[C@H]1O[C@@H](O[C@H]2CC[C@@]3(C)[C@H](CC[C@@H]4[C@@H]3C[C@@H](O)[C@]3(C)[C@@H](C5=CC(=O)OC5)CC[C@]43O)C2)C[C@H](O)[C@@H]1O[C@H]1C[C@H](O)[C@H](O[C@H]2C[C@H](O)[C@H](O[C@@H]3O[C@H](CO)[C@@H](O)[C@H](O)[C@H]3O)[C@@H](C)O2)[C@@H](C)O1`, the Potency result in [1], in test [2], in [4], in test [5], in [6] and in [7] was “inactive” in each case. The Potency entry in [8] was “inactive”. The Potency in [3] was 0.268 µM (active); in [9], 0.15 µM (active); in test [10] it was 0.075 µM (active); in test [11], 1.06 µM (active).

For the molecule `CO/N=C(\C(=O)N[C@@H]1C(=O)N2C(C(=O)O)=C(COC(C)=O)CS[C@H]12)c1csc(N)n1` (stereo in doubt), the Potency result in [1], in test [2], in [3], in [5] and in [12] was “inactive” in each case.

`O=C(O)[C@H]1CN(C/C=C/P(=O)(O)O)CCN1`: the Potency result in [1], in test [2], in [3], in [5], in test [6] and in [7] was “inactive” throughout. The Potency result in [12] was “inactive”.

With `C=C1C(CCl)(CCl)C2(Cl)C(Cl)C(Cl)C1(Cl)C2(Cl)Cl` (stereo not drawn), the Potency in test [1] is 5.31 µM (active) and 48 µM (active); in test [3], 23.9 µM (active); in test [6], 29.8 µM (active) and 60.4 µM (active); in [7], 53.8 µM (active); in test [9], 54.3 µM (active); in test [10], 60.4 µM (active). Also, in test [11], the Potency was 54.3 µM (active). The Potency result in test [2], in test [5], in test [8] and in test [12] was “inactive” in each case.

Consider `C[C@@H]1O[C@@H]1P(=O)(O)O`, for which the Potency result in test [1], in test [2], in [3], in test [5], in test [6] and in test [7] was “inactive” throughout. In addition, the Potency result in test [12] is “inactive”.

In the case of `CCOC(=O)[C@H](CCc1ccccc1)N[C@@H](C)C(=O)N1[C@H](C(=O)O)C[C@H]2CCCC[C@@H]21`, the Potency entry in test [1], in test [2], in test [3], in test [5], in test [6] and in [7] was “inactive” each time. Further, in test [8], the Potency result was “inactive”.

In the case of `CCCCCCCCCCCC[n+]1ccc2ccccc2c1`, the Potency was 3.76 µM (active) in test [1]; 2.13 µM (active) in test [3]; 7.5 µM (active) in test [13]; 26.6 µM (active) in [5]; 10.6 µM (active) in test [6]. The Potency result in test [4] and in [8] was “inactive” each time.

With `CN(C/C=C/c1ccccc1)Cc1cccc2ccccc12`, the Potency result in test [2], in test [14], in test [3], in test [4], in test [15] and in [13] was “inactive” throughout. The Potency result in test [5], in test [6], in [7], in test [8], in test [12] and in [9] was “inactive” each time. For the same molecule, the Potency entry in test [16], in test [10] and in [11] was “inactive” each time. Moreover, the outcome in test [17] was inactive.

Consider `O=C(O)[C@@H]1C[C@H](CP(=O)(O)O)CCN1`, for which the Potency result in [14], in [3], in test [4], in test [15], in test [13] and in [5] was “inactive” in each case. For the same molecule, the Potency result in test [6], in test [7], in test [8], in [12] and in test [18] was “inactive” each time.

For `Cc1cn([C@H]2C[C@H](O)[C@@H](CO)O2)c(=O)[nH]c1=O`, the Potency entry in [14], in test [3], in [4], in test [15], in test [13] and in test [5] was “inactive” in each case. Besides, the Potency result in [6], in [7], in test [8], in [12] and in test [18] was “inactive” each time.

For `CC1(C)S[C@@H]2[C@H](NC(=O)[C@@H](NC(=O)N3CCNC3=O)c3ccccc3)C(=O)N2[C@H]1C(=O)O`, the Potency entry in [14], in [3], in [4], in test [15], in test [13] and in test [5] was “inactive” each time. Further, the Potency entry in test [6], in test [7], in [8], in test [12] and in test [18] was “inactive” in each case.

For the molecule `C/C=C/C1=C(C(=O)O)N2C(=O)[C@@H](NC(=O)[C@H](N)c3ccc(O)cc3)[C@H]2SC1`, the Potency result in [2], in test [14], in test [3], in test [4], in test [15] and in [13] was “inactive” in each case. For the same molecule, the Potency entry in test [5], in test [6], in test [7], in test [8] and in test [12] was “inactive” throughout.

Turning to `c1ccc(-c2ccc(C(c3ccccc3)n3ccnc3)cc2)cc1` (stereo not drawn), the Potency entry in [3], in test [15], in test [13], in test [5], in test [7] and in [18] was “inactive” each time. Moreover, the Potency was 0.75 µM (active) in test [6] and 1.06 µM (active) in test [8].
